For 19 compounds, Percent Effect results are on record in ChEMBL document CHEMBL3988442, “University of Dundee, Small-Polar-MMV Screening Library” (2021).

Experiment [1] deals with T1, Aspartate--tRNA(Asp/Asn) ligase (Mycobacterium tuberculosis (strain ATCC 25618 / H37Rv)) (UniProt P9WFW3).
T1 sequence (whole entry): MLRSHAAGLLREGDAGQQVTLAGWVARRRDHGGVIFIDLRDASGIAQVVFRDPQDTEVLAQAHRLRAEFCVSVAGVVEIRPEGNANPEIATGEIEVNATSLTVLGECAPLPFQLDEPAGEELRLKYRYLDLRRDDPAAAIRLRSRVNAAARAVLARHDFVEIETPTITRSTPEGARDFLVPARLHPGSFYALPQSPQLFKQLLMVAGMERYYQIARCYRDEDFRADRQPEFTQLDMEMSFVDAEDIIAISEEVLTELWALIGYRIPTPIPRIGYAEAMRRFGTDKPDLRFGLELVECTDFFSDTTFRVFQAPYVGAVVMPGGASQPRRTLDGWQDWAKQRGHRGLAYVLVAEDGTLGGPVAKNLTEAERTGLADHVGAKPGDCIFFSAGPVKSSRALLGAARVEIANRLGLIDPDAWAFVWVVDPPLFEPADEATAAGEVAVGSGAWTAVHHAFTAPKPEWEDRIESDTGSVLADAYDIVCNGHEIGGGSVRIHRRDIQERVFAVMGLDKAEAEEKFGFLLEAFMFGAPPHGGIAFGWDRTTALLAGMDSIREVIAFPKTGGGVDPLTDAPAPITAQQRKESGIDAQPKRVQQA
Briefly: Assay for Asp RNA synthetase-1 from Mycobacterium tuberculosis. The class given is functional. The arrangement: scale not given: direction of the effect not stated beside the values. To be noted: 30 µM.

Experiment [2] addresses Shiga toxin 2 (Escherichia coli O157:H7) (UniProt P09385+P09386). Briefly: E. coli 0.157:H7 Shiga Toxin SOP - stx2 screening assay. Type of experiment: functional. The arrangement: scale not given: direction of the effect not stated beside the values. To be noted: 30 µM.

For `c1csc(CN2CCOCC3(CCN(C4CCOCC4)C3)C2)n1` (stereo not drawn), the Percent Effect in experiment [1] was 9.2%; in experiment [2] it was -7.95%.
The corresponding values for `COc1cccc(C(=O)N2CCCC(c3cc(C)[nH]n3)C2)c1OC` (stereo not drawn) are -1.08% and 27%.
Taken in the same sequence, the figures for `Cc1cc(CN(C)Cc2cc3c(cc2OC(F)F)OCO3)on1` were 4.16% and 19.4%.
Taken in the same sequence, the figures for `Cc1nnc(CN2CCC(N(C)Cc3nnc(C4CC4)n3C)C2)o1` (stereo not drawn) were -1.43% and 18.5%.
On to `CN1N=C(C(=O)N(Cc2ccco2)C2CC2)CCC1=O`, for which the Percent Effect in experiment [1] was -2.73%; in experiment [2] it was 1.36%.
Regarding `COCCNc1ccc(CNC(=O)Nc2cn[nH]c2)cc1`, the results for the Percent Effect in experiment [1] and in experiment [2] were -0.4% and -2.17%, respectively.
Taken in the same sequence, the figures for `Cc1nc(CNC(=O)Cn2nc(-c3ccc(F)cc3)oc2=O)cs1` were -0.967% and 17.9%.
The corresponding values for `Cc1csc(N2CCN(CCc3ccccn3)CC2C)n1` (stereo not drawn) are -6.27% and -7.75%.
The corresponding values for `Cc1cccc(CN2C[C@@H]3COC[C@]3(COc3ccc(C#N)cn3)C2)n1` are -4.33% and -13.9%.
In the case of `CCc1nc(CN2CCCN(C(=O)C(C)n3ccnc3)CC2)cs1` (stereo not drawn), the figures for the Percent Effect in experiment [1] and in experiment [2] were -1.76% and 8.27%, respectively.
The corresponding values for `Cc1nn(C)c(C)c1C(C)NC(=O)Nc1cccnc1N1CCCC1` (stereo not drawn) are -3.63% and 10.7%.
The corresponding values for `Cc1noc(C)c1CNCC1CCN(CC(O)c2ccccc2)CC1` (stereo not drawn) are -1.06% and -21.8%.
Taken in the same sequence, the figures for `COCC(=O)N1CCCC1c1cc(Nc2nnc(C)s2)nc(C)n1` (stereo not drawn) were -3.43% and -14.2%.
On to `Nc1nc2c(c(=O)[nH]1)CCN(C(=O)c1cccc3nccnc13)C2`, for which the figures for the Percent Effect in experiment [1] and in experiment [2] were 6.9% and -31.4%, respectively.
`CS(=O)(=O)c1ccc(CNC(=O)N2CCC(c3ccccc3)CC2)cc1`: the Percent Effect in experiment [1] is -2.06%; in experiment [2] it was 7.64%.
Taken in the same sequence, the figures for `Cc1nccn1CC1CCCN1S(=O)(=O)Cc1ccccc1` (stereo not drawn) were -1.4% and 4.42%.
As to `COc1ccc(C2CCCN2C(=O)c2csc(NC(C)=O)n2)cc1` (stereo not drawn), the Percent Effect is 0.516% in experiment [1] and -30.4% in experiment [2].
Taken in the same sequence, the figures for `O=C(NCCCn1ccnc1)N1CCCC1c1cccs1` (stereo not drawn) were -2.61% and -5.52%.
Taken in the same sequence, the figures for `CCNC(=O)N1CCCCC1CCO` (stereo not drawn) were -3.54% and -15.4%.
